{"source": "PubChem BioAssay (Tox21)", "note": "Calls of active or inactive are those of the source. Calls come from the whole dose curve; as a rule, active = well fitted activation curve with a large enough effect in the repeat runs; inconclusive = weak or mixed curves; inactive = flat fitted curve, though single readings scatter. % is set by controls: 0 for no effect and ±100 for the full control effect."}
{"assay": "A CellTox Green Cytotoxicity Assay to monitor cytotoxicity in HEK293 cells - 0 hour (AID 1224869); note: nearly all actives have a fitted effect of over 50% in size", "details": "CellTox Green fluorescence; series mostly up to 76.8 µM; cytotoxicity: at the top concentration", "in_short": "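HEK293 cells premixed with CellTox Green dye were seeded at 600 cells/well and left 5 h at 37 C/5% CO2 before pin transfer of 23 nL compound in DMSO. Fluorescence from dye bound to dead-cell DNA was read during 40 h treatment.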"}
{"compound": "CC1(C)C(=O)N(CO)C(=O)N1CO", "cytotoxicity": "3.25% (inactive)"}
{"compound": "CCOC(=O)CN", "cytotoxicity": "0.964% (inactive)"}
{"compound": "O=C1OC(=O)c2ccc3c4c(ccc1c24)C(=O)OC3=O", "cytotoxicity": "0.196% (inactive)"}
{"compound": "CC(C)=CC1CC(C)CCO1", "note": "(stereo unspecified)", "cytotoxicity": "1.31% (inactive)"}
{"compound": "CC(C)(C)C1=CC(=O)C=C(C(C)(C)C)C1=O", "cytotoxicity": "5.02% (inactive)"}
{"compound": "CCCC(O)C(O)CO", "note": "(stereo unspecified)", "cytotoxicity": "0.917% (inactive)"}
{"compound": "COc1ccccc1C=O", "cytotoxicity": "4.95% (inactive)"}
{"compound": "CCCCCCCC(OC)OC", "cytotoxicity": "8.64% [at 35.3 µM] (inactive)"}
{"compound": "CCCCCCCCCCCCCCNCCO", "cytotoxicity": "-10.6% [at 35.3 µM] (inactive)"}
{"compound": "CCOC(=O)COc1ccc(C)cc1", "cytotoxicity": "-0.265% (inactive)"}
{"compound": "c1ccc(Sc2ccccc2)cc1", "cytotoxicity": "0.177% (inactive)"}
{"compound": "COc1cccc(O)c1", "cytotoxicity": "-6.67% (inactive)"}
{"compound": "Cc1cccc(Br)c1", "cytotoxicity": "3.88% (inactive)"}
{"compound": "CCc1cccc(C)c1", "cytotoxicity": "-1.73% (inactive)"}
{"compound": "Brc1ccccn1", "cytotoxicity": "-5.37% (inactive)"}
{"compound": "CCOB(OCC)OCC", "cytotoxicity": "-13.2% (inactive)"}
{"compound": "CC(=O)O[C@@H]1C[C@@H]2CC[C@@]1(C)C2(C)C", "cytotoxicity": "0.564% (inactive)"}
{"compound": "Oc1cc2ccccc2cc1O", "cytotoxicity": "8.46% (inactive)"}
{"compound": "O=C(O)CCCCCCC(=O)O", "cytotoxicity": "-0.728% (inactive)"}
{"compound": "Cc1ccc(N)cc1O", "cytotoxicity": "0.0386% (inactive)"}
{"compound": "CCCCCCCCC(C)=O", "cytotoxicity": "-5.18% (inactive)"}
{"compound": "c1ccc2c(c1)CCC2", "cytotoxicity": "1.69% (inactive)"}
{"compound": "Cn1cnc2ncnc(N)c21", "cytotoxicity": "-5% [at 35.3 µM] (inactive)"}
{"compound": "Clc1nc2ccccc2s1", "cytotoxicity": "0.0925% (inactive)"}
{"compound": "CC(=O)c1ccccc1N", "cytotoxicity": "-8.2% (inactive)"}
{"compound": "OCCN1CN(CCO)CN(CCO)C1", "cytotoxicity": "-0.473% (inactive)"}
{"compound": "OCCCc1cccnc1", "cytotoxicity": "-8.5% (inactive)"}
{"compound": "CN(C)CCN1CCOCC1", "cytotoxicity": "-0.862% (inactive)"}
{"compound": "COc1ccc(C#N)cc1", "cytotoxicity": "0.163% (inactive)"}
{"compound": "CC(C)=C1CC[C@@H](C)CC1=O", "cytotoxicity": "0.176% (inactive)"}
{"compound": "NCCCC(O)(P(=O)(O)O)P(=O)(O)O", "cytotoxicity": "5.66% [at 35.3 µM] (inactive)"}
{"compound": "OCCC(O)CO", "note": "(stereo unspecified)", "cytotoxicity": "-0.0725% (inactive)"}
{"compound": "CCOCN(C(=O)CS(=O)(=O)O)c1c(C)cccc1CC", "cytotoxicity": "-4.44% (inactive)"}
{"compound": "CC(=O)C=O", "cytotoxicity": "9.34% (inactive)"}
{"compound": "C=CC(C)C#N", "note": "(stereo unspecified)", "cytotoxicity": "-2.44% (inactive)"}
{"compound": "CCC(=O)CC(C)CC", "note": "(stereo unspecified)", "cytotoxicity": "6.34% [at 0.29 µM] (inactive)"}
